Drawing on PubChem BioAssay AID1063 (University of Pittsburgh Molecular Library Screening Center, 2008), this text covers inhibition for 64 compounds.

The whole screen tested about 200,000 compounds, of which about 18,000 (9%) were called active. The entries come from a sample that favours actives as a whole. Values without a mark were called inactive. Rule as the data show it: active = inhibition above about 50%; inactive = the rest.

This assay in a line: Leishmania major promastigote growth inhibition, primary screen (AID 1063).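 Also: promastigotes grown with compound for 44 hours at 28 °C.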 To be noted: Leishmania major promastigotes, resazurin fluorescence viability; at 10 µM; hits give high values. For orientation: Alamar Blue is a resazurin reagent that responds to reducing activity.
By inhibition is commonly meant the drop in the measured response relative to a control, in per cent. With `Cc1ccc(C2CCN(C(=S)Nc3cccc(Cl)c3)C2)cc1` (centres undefined), the inhibition was 0.88%. The result for `Fc1ccccc1Cn1cnc(NC(=S)NCCc2ccccc2)n1` reads -2.69%; that for `COc1ccc(S(=O)(=O)N2CCCCCC2)cc1C(=O)OCC(=O)Nc1cc(C)on1`, 3.73%; that for `Cc1[nH]nc(SCC(=O)NCC(C)C)c1[N+](=O)[O-]`, -6.19%.

For the compound `N#C/C=C(/c1ccc(F)cc1)N1CCOCC1`, the inhibition was 1.16%. On to `O=C(Nc1ccc2c(c1)OCCO2)C(c1ccc(F)cc1)N1CCCCC1` (centres undefined), for which the inhibition is 58.5% (active).

For `CCOc1ccc(NC(=O)NNC(=O)c2ccc(Cl)cc2Cl)cc1`, the inhibition was -5.16%. The result for `O=C1CCC(=O)N1c1ccc(NCCc2ccccc2F)c([N+](=O)[O-])c1` reads -3.12%; that for `Cc1nc2nc(CSc3nc4ccccc4s3)cc(=O)n2[nH]1`, 1.29%; that for `Cc1ccc(C)n1C(Cc1ccccc1)C(=O)O` (centres undefined), -7.64%. Turning to `COc1cc2c(cc1OC)CN(C(=O)c1ccc(S(=O)(=O)N3CCCCCC3)cc1)CC2`, the inhibition is 24.6%. The same measure for `O=S(=O)(c1cccc(C(F)(F)F)c1)N1CCN(c2cnccn2)CC1`: -1.36%; for `CCn1cc(C(=O)Nc2cc(C)ccc2C)c(=O)c2ccc(C)nc21`: 1.39%; for `CCOc1ccc(NC(=O)CN2CCN(CC(=O)Nc3ccc(OC)cc3)CC2)cc1`: 39.6%. The same measure for `CCCS(=O)(=O)N1CCC(CCOc2ccccc2)(C(=O)OCC)CC1`: -1.49%. The same measure for `COc1ccccc1-c1nnc(SCC(=O)Nc2ccccc2)o1`: 2.06%; for `Cc1c(C(=O)CN2CCOCC2)[nH]c2ccccc12`: -3.24%; for `Cc1cc(N2CCN(Cc3ccc4c(c3)OCO4)CC2)n2ncnc2n1`: 12.7%.

`CCCCc1nnc(NC(=O)CSc2nc(N)cc(=O)[nH]2)s1`: the inhibition was 1.7%. For the compound `COC(=O)Cc1ccc(OCC(=O)Nc2ccc(OC(F)(F)F)cc2)cc1`, the inhibition is 54.1% (active). The result for `Cc1nn(Cc2ccc(Cl)cc2)c(Cl)c1/C=N/NC(=O)CNc1ccccc1F` reads 8.05%. The same measure for `CC(=O)Nc1ccc(NC(=O)COc2ncnc3ccccc23)cc1`: -2.61%. The result for `CCOCCCNCc1ccc(OCc2ccc(F)cc2)c(OC)c1` reads 97.1% (active); that for `CCOC(=O)CN/C=C(\C#N)c1ccc(F)cc1`, -7.97%; that for `C=CCN(c1ccc(C(N)=O)cc1)S(C)(=O)=O`, -6.04%.

In the case of `CC(=O)Nc1ccc(NC(=O)COc2ccc(S(=O)(=O)NC(C)c3ccccc3)cc2)cc1` (centres undefined), the inhibition is -0.2%. The result for `Cc1c(NC(=O)CSc2nnnn2-c2ccc(C(=O)O)cc2)c(=O)n(-c2ccccc2)n1C` reads -3%; that for `O=C(CN1CCCCC1)N1c2ccccc2Sc2ccc(C(F)(F)F)cc21`, 92% (active); that for `Cc1nnc(SCC(=O)N2CCc3ccccc3C2)s1`, -1.97%. The same measure for `CC(=O)Nc1ccccc1NC(=O)c1cc(C)cc(C)c1`: -0.58%; for `c1ccc2c(c1)OCCOCCOCCO2`: -1.98%; for `Cc1nn(CC#N)c(=O)n1N(C)c1ncc(C(F)(F)F)cc1Cl`: -6.01%. For the compound `Cc1onc(-c2ccccc2)c1C(=O)N1CCOCC1`, the inhibition was 0.76%. `OC(COc1ccc2ccccc2c1)CN1CCOCC1` (centres undefined): the inhibition is 59.9% (active). Take `O=C(COC(=O)CC1CC2CCC1C2)NC(=O)NC1CCCC1` (centres undefined): the inhibition is -2.24%. The result for `COc1ccc(/C=C/C(=O)Nc2cccnc2)cc1OC` reads -4.52%; that for `COC(=O)c1nc(NC(=O)c2ccc(F)cc2)n[nH]1`, -2.13%; that for `CCN(CC)CCN(C(=O)c1ccc(N2C(=O)CCC2=O)cc1)c1nc2cc3c(cc2s1)OCO3`, 4.38%.

In the case of `O=C(O)c1cccc(S(=O)(=O)Nc2ccc(O)cc2Sc2nc3ccccc3s2)c1`, the inhibition was 3.69%. With `Cc1ccc(NC(=O)Nc2nnc(-c3ccncc3)s2)cc1`, the inhibition is 12.8%. The result for `Brc1ccc2nc(N3CCCC3)sc2c1` reads 17%; that for `CCc1ccccc1NC(=O)CN(c1ccc(OC)cc1OC)S(=O)(=O)c1ccccc1[N+](=O)[O-]`, 27.7%; that for `Cc1ccccc1NC(=S)N(CCCN1CCOCC1)Cc1cccs1`, 61.8% (active). The same measure for `CCCCN(CC)CCNC(=O)CCNC(=O)Cn1ccc2ccccc2c1=O`: 0.35%. The same measure for `Cc1ccc(CN2CCN(Cc3ccccc3-c3ccco3)CC2CCO)o1` (centres undefined): 3.16%; for `CC1CC(C)CN(CCC(=O)Nc2ccc3c(c2)CCC3)C1` (centres undefined): 65.4% (active).

Take `Cn1c(=O)n(C)c2cc(S(=O)(=O)N3CCCc4ccccc43)ccc21`: the inhibition was 47.6%. The result for `CC(CC(=O)O)CC(=O)NNC(=O)c1cccc(Br)c1` (centres undefined) reads -4.63%; that for `CCc1ccc(OCC(=O)OCC(=O)c2c(N)n(C)c(=O)n(C)c2=O)cc1`, -8.87%; that for `S=C(NN=C1CCN(Cc2ccccc2)CC1)NC1CCCCC1`, -4.71%. The same measure for `Cc1ccc(N(CC(O)CN2CCCC2)S(=O)(=O)c2ccccc2)cc1` (centres undefined): 60.2% (active). The result for `CC1CCCC(C)N1CCCNC(=O)c1cc2c(=O)n(C)c3ccccc3c2n1C` (centres undefined) reads 8.51%; that for `CCCCN(CC)CCCNC(=O)c1ccc(CSc2nc3ccncc3[nH]2)cc1`, -5.43%; that for `CCOC(=O)c1ccc(NC(=O)C2CC(=O)Nc3nc4ccccc4n32)cc1` (centres undefined), -4.72%. As to `CCCC(O)(CCC)C(=O)NN(C(=O)CCl)c1cccc(C)c1`, the inhibition is 82.9% (active). The same measure for `CS/C(=C\[N+](=O)[O-])Nc1ccc(C)cc1`: -1.56%. The same measure for `Cc1ccc(NC(=O)c2ccc(S(=O)(=O)NCC3CCCO3)cc2)cc1C` (centres undefined): 12.2%; for `COCCNC(=O)c1ccccc1NS(=O)(=O)c1ccc(C)c([N+](=O)[O-])c1`: 54.5% (active). Take `O=C(O)CC(SCC(=O)Nc1ccc(Br)cc1)C(=O)O` (centres undefined): the inhibition is -3.9%. In the case of `CCOC(=O)N1CCN(C(=O)c2nn(-c3ccc(C)cc3)c(=O)c3c2c2ccccc2n3C)CC1`, the inhibition is -5.83%. The result for `COc1cc(OC)c(C(=O)N2CCCC2)cc1OC` reads -1.38%; that for `Cc1cccc(NC(=S)N2CCCC(c3nc4ccccc4[nH]3)C2)c1` (centres undefined), 99.1% (active). The same measure for `COc1ccc(CCNC(=O)CN(c2ccccc2)S(C)(=O)=O)cc1OC`: -7.09%; for `Oc1ccccc1C=NC1CCCCC1N=Cc1ccccc1O` (centres undefined): -8.81%.
